Screening data: PubChem BioAssay, National Center for Advancing Translational Sciences (NCATS)
In the library only some 14% were active in any assay of this set; here they are far more common.
CHX counter: Cycloheximide Counterscreen for Small Molecule Inhibitors of Shiga Toxin. cell reporter, cycloheximide protein synthesis inhibition counterscreen. max response, %. 300,000 tested, 12% active. AID 2314, 2010; in the data active = max response mostly above about 13%, no sharp cut-off; inactive = mostly below about 14%; note: read at 38.3 µM for the half of the compounds with a filed dose
NS1 inh: qHTS Assay for Inhibitors of Influenza NS1 Protein Function | Potency, µM (series often up to 46.1 µM) | 270,000 tested, 0.4% active | AID 2326, 2010; calls by dose curve; note: actives are rising curves; nearly all actives have a fitted effect of over 50% in size
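Recovery from NS1-induced slow growth read by OD600 in budding yeast switched to galactose assay medium (pH 6.0, -URA) at 1:100 dilution. Compound 23 nl per well; the matching strain lacking NS1 serves as control.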
LmPK inh: qHTS Assay for Inhibitors of Leishmania Mexicana Pyruvate Kinase (LmPK). Q27686. purified LmPK, Kinase-Glo ATP luminescence, 1 h. Potency, µM (series often up to 57.5 µM), actives largely listed as inhibitors. 290,000 tested, 0.37% active. AID 1721, 2009
Target sequence (Q27686 whole entry, looked up): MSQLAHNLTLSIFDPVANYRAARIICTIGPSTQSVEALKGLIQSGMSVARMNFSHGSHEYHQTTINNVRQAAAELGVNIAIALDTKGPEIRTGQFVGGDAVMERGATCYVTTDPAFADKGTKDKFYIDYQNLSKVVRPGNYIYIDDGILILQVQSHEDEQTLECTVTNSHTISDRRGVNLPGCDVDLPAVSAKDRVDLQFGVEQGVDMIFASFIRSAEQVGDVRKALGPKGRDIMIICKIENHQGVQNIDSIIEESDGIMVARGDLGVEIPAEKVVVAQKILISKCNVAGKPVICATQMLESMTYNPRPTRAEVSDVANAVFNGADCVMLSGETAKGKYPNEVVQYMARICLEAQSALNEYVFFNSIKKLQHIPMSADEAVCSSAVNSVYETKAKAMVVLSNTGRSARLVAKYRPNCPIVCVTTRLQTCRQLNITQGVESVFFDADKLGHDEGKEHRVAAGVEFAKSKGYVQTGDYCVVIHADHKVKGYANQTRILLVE
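ATP generated from ADP (0.1 mM) and PEP (0.5 mM) by 0.1 nM LmPK over 1 h at room temperature (pH 7.2 imidazole buffer) was detected by coupled luciferase luminescence. Values were normalized to uninhibited and no-enzyme wells.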
Shiga inhibitor: A qHTS for Small Molecule Inhibitors of Shiga Toxin; Vero cells, Shiga toxin protein synthesis inhibition reporter; inhibition, % at 38.7 µM; 290,000 tested, 9.2% active; in the data active = inhibition mostly above about 28%, no sharp cut-off; inactive = mostly below about 43%
FBPA Giardia inh: qHTS Assay for Inhibitors of Fructose-1,6-bisphosphate Aldolase from Giardia Lamblia; A8B2U2; purified Giardia FBPA; Potency, µM (titrated, usually from 59.6 µM), most hits filed as inhibitors; 290,000 tested, 0.71% active; note: nearly all actives have a fitted effect of over 55% in size
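40 nM FBPA preincubated 10 min at RT with compound (up to 57.5 uM final), then substrate plus GAPDH/TPI/NAD/arsenate coupling and diaphorase/resazurin added. Fluorescence read after 20 min at RT, 525/598 nm.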
Large screens that a line does not name were inactive. Unless noted, calls come from the whole dose curve; as a rule, active = well fitted curve in the direction sought with a large enough effect; inconclusive = small, poorly fitted or top-dose-only effect, or another doubt; inactive = no such curve, though single readings can be large; an effect the other way counts as inactive or inconclusive.

CCOC(=O)c1ccc(NCc2nc3ccccc3[nH]2)cc1	CHX counter 53, Shiga inhibitor 73
CCOc1ccc2oc(C(=O)NC3CCN(Cc4ccccc4)CC3)c(C)c2c1	none (no result: NS1 inh)
NS(=O)(=O)c1ccc(CCNC(=O)c2ccccc2Cc2ccccc2)cc1	none (no result: FBPA Giardia inh)
CC(=O)N1CCN(S(=O)(=O)c2cccc(C(=O)Nc3nc4c(s3)CCCC4)c2)CC1	none
O=C(O)c1ccc(N/N=C/C=C/c2ccccc2[N+](=O)[O-])cc1	CHX counter 45, Shiga inhibitor 52 (no result: NS1 inh)
Cc1ccccc1-c1nc(NCc2cccnc2)c2ccccc2n1	none (no result: CHX counter, NS1 inh, LmPK inh, Shiga inhibitor)
CCSc1nnc2nc3[nH]c4c(C)cccc4c3nn12	CHX counter 40.2, Shiga inhibitor 61.5 (no result: NS1 inh)
COc1ccc2cc(C(=O)NCC(=O)O)sc(=O)c2c1OC	none
COc1ccc(C(CNC(=O)Nc2cccc(C)c2)N2CCN(C)CC2)cc1 (stereo not drawn)	none (no result: FBPA Giardia inh)
O=C1[C@H]2[C@H]3[C@H](O)[C@H](O)C/C(=N/OCc4ccccc4)[C@@H]3CC[C@@H]2C(=O)N1Cc1ccc2c(c1)OCO2	none (no result: CHX counter, NS1 inh, LmPK inh, Shiga inhibitor)
COc1ccccc1CNc1cc(-c2c(C)noc2C)ncn1	none (no result: CHX counter, NS1 inh, LmPK inh, Shiga inhibitor)
O=C(/C=C/Nc1ccc(S(=O)(=O)Nc2cnc3ccccc3n2)cc1)c1ccccc1	CHX counter 28
O=C(N/N=C(\c1ccccc1)c1cccnc1)c1cc(O)ccc1O	none
c1ccc(-n2nnc3cnccc32)cc1	CHX counter 23.6
CCc1ccc2c(c1)[C@H]1OCC[C@H]1[C@@H](c1cccs1)N2	CHX counter 26, Shiga inhibitor 42
CC(C)(C)c1cc(C(=O)N2CCc3ccccc32)ccn1	Shiga inhibitor 40.0
COc1cccc(Nc2ncc3nc(C)c(=O)n(-c4ccccc4)c3n2)c1	none (no result: CHX counter, NS1 inh, LmPK inh, Shiga inhibitor)
Cc1ccc(S(=O)(=O)N2CCN(C(=O)Cc3ccc4c(c3)OCCO4)CC2)cc1C	none
O=C(CN1CCN(CC(=O)Nc2ccccc2Cl)CC1)Nc1ccc2c(c1)OCCO2	none
O=C(c1cc2c(s1)CCCC2)N1CCC2(CC1)OCCO2	CHX counter 22, Shiga inhibitor 76
CCCOc1ccc(C(=O)N2CCCc3ccccc32)cc1	CHX counter 14.9
CCOCCCN(C)C1CCN(S(=O)(=O)c2csc(C(N)=O)c2)CC1	none
CSc1nsc(SCC(=O)Nc2nc3ccc(C)cc3s2)n1	CHX counter 20
Cc1cccc(NC(=O)c2cc(-c3cc(C)cc(C)c3O)n[nH]2)c1	CHX counter 13, Shiga inhibitor 40
O=C(Nc1ccc(F)cc1F)N1CCCC(c2nc(-c3ccc(F)cc3)no2)C1 (stereo not drawn)	CHX counter 23
Clc1ccc(-c2ccc(SCc3ccccn3)nn2)cc1	CHX counter 41, Shiga inhibitor 59
CCc1nccn1CCC(=O)N1CCCC(N2CCN(c3ccccc3C)CC2)C1 (stereo not drawn)	none
O=C(Nc1ccc2c(c1)OCCO2)C1CCN(C(=O)c2ccc(Br)cc2)CC1	CHX counter 18
COc1ccc(C(=O)N(CC(=O)Nc2sc(C)c(C)c2C(N)=O)C2CCCC2)cc1	CHX counter 23
CCn1c(SCC(=O)N2CCCC2)nc2ccccc21	none (no result: NS1 inh)
COc1ccc(CNC(=S)Nc2cccc(OC)c2)cc1	none
Cc1ccc(C(=O)NNC(=O)Cc2nc3nc(C)cc(C)n3n2)cc1	none (no result: FBPA Giardia inh)
Cc1ccc(-c2nnc(SCC(=O)N3CCOCC3)nc2-c2ccc(C)cc2)cc1	none
Cc1ccc(NC(=S)NC(=O)Cc2ccccc2)c(O)c1	CHX counter 31.9
Cc1ccc(C(=O)NCCNC(=O)COc2ccc(Cl)cc2)cn1	none
CC(/C=N/N1CCN(Cc2ccccc2)CC1)=C\c1ccccc1	CHX counter 25 (no result: NS1 inh)
CNS(=O)(=O)c1ccc(NC(=O)c2ccccn2)cc1	CHX counter 63, Shiga inhibitor 23
O=C(Nc1ccc(Cl)cc1)Nc1ccccc1C(=O)O	CHX counter 23.4, LmPK inh inconclusive
Cc1ccccc1NC(=O)CSc1nnc(-c2ccco2)c(-c2ccco2)n1	NS1 inh inconclusive, FBPA Giardia inh 1.8µM
O=C(Cc1cccs1)NCc1cccc(Cl)c1	CHX counter 41, Shiga inhibitor 89
O=C(CSc1nc2ccccc2s1)N1CCCCC1	CHX counter 43, Shiga inhibitor 124
COc1ccc(-c2nnc(SCC(=O)NC(=O)NCc3ccco3)o2)cc1	CHX counter 9.4
C[C@@]12CCc3occc3[C@H]1CC[C@@]13C[C@@H](CC[C@H]12)[C@@](O)(CO)C3	none (no result: NS1 inh, LmPK inh)
CCC(C)c1ccc(NC(=S)Nc2ccc(OC)cc2C)cc1 (stereo not drawn)	CHX counter 30.0, Shiga inhibitor 61.7
CSCC[C@H](N)C(=O)N[C@@H](CCCN=C(N)N)C(=O)N[C@@H](CC(C)C)C(=O)N[C@@H](Cc1ccccc1)C(=O)N[C@H](C(=O)O)C(C)C	none (no result: NS1 inh, LmPK inh)
CC(=C/c1ccccc1)/C=N/NC(=O)c1ccccn1	CHX counter 32.9, LmPK inh inconclusive, Shiga inhibitor 23.2
Cc1ccc2c(COC(=O)c3ccccc3Cl)cc(=O)oc2c1	CHX counter 42, Shiga inhibitor 59
O=C(Nc1nc(-c2ccc(Cl)cc2Cl)cs1)C1CCCO1 (stereo not drawn)	none
C/C(=N\NC(=O)c1sccc1-n1cccc1)c1cccs1	Shiga inhibitor 53.7 (no result: NS1 inh)
Cc1oc(C(=O)O)cc1CSCc1ccoc1C(=O)O	none
CSCC[C@H](NC(=O)[C@H](Cc1c[nH]c2ccccc12)NC(=O)CNC(=O)[C@H](Cc1ccc(O)cc1)NC(=O)[C@H](C)NC(=O)[C@H](CCC(=O)O)NC(=O)[C@H](CCC(=O)O)NC(=O)[C@H](CCC(=O)O)NC(=O)[C@H](CCC(=O)O)NC(=O)[C@H](CCC(=O)O)NC(=O)[C@H](CC(C)C)NC(=O)[C@H](Cc1c[nH]c2ccccc12)NC(=O)[C@@H]1CCCN1C(=O)CNC(=O)[C@@H]1CCC(=O)N1)C(=O)N[C@@H](CC(=O)O)C(=O)N[C@@H](Cc1ccccc1)C(=O)NCC(=O)O	none (no result: NS1 inh, LmPK inh)
CCN(CC)S(=O)(=O)c1ccc(NC(=O)c2cnccn2)cc1	none
Cc1cc(-c2nnco2)c(C)n1-c1ccccc1	CHX counter 37
COc1cc2c(cc1NC(=O)c1ccco1)CCCC2	CHX counter 52, Shiga inhibitor 57
O=C(Cc1cccs1)NCCc1ccc(Cl)cc1	none (no result: FBPA Giardia inh)
CC(=O)c1cnc2c(-c3ccc(Cl)cc3)cnn2c1C	Shiga inhibitor 39.5
O=c1c2ccccc2nc(/C=C/c2ccc(Cl)cc2)n1CCO	none
Brc1ccc2oc(-c3ccn[nH]3)cc2c1	CHX counter 70, Shiga inhibitor 119
N#Cc1ccc(-c2cn3c(n2)SCC3)cc1	CHX counter 36, Shiga inhibitor 64
CC(NC(=O)CCc1ccccc1)c1ccc2c(c1)OCO2 (stereo not drawn)	none (no result: Shiga inhibitor)
